A selection: hits, their analogues and other compounds. The true share with any hit is near 2.8%.
IP6K1 inhibitor: inhibitors of human IP6K1; Q92551; IP6K1 kinase, ADP-Glo luminescence, 2 h; stronger effect = lower value; activity change, % (series mostly up to about 58 µM); 0.81% of 140,000 active; AID 1645851; in the data active means activity change below about -25%; further: on the % scale 0 is the no-effect control and ±100 the full control effect
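ADP-Glo luminescence measures ADP made by human IP6K1 during a 2 h RT reaction with ATP/IP6 (mix at 1.3 mM/130 uM); top library doses 57.5 and 19.1 uM final.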
KDM5B inh: blocks human KDM5B histone demethylase activity | Q9UGL1 | KDM5B demethylase, FDH-coupled NADH fluorescence (FDH is formaldehyde dehydrogenase) | Potency, µM (top dose mostly 57.7 µM), actives largely listed as inhibitors | 2.6% of 220,000 active | AID 1347165; active means well fitted inhibition curve with a large enough effect; inconclusive means small, poorly fitted or top-dose-only effect; inactive means no such curve, though single readings can be large or run the other way; further: potency means the concentration at half of the fitted maximal effect; 0% is about no effect; nearly all actives have a fitted effect of over 70% in size
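Compound dilutions met 200 nM (final) KDM5BΔAP for 10 min at room temperature before substrate addition. The substrate mix held 12.5 µM H3K4me3 with cofactors 25 µM α-ketoglutarate and 50 µM Fe²⁺. NADH signal gain over 30 min defined activity.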
* hit, by the source's call; i = inactive; ? = inconclusive; / = no result shown.

SMILES	IP6K1 inhibitor	KDM5B inh
COc1ccc(/C=C/c2ccc3c(c2)C(=O)N2CC[C@H](NC(=O)c4cnccn4)[C@H]2C(=O)N3)cc1	6.3	?
O=C(Nc1ncc(-c2cccc(F)c2)c2c1OCC2)c1ccncc1	1.5	i
O=C1COCCN1c1cc(-c2cccc(F)c2)cn2cncc12	12.4	35.5µM*
COc1ccc(-c2ccc3nnc(CNC(=O)c4ccoc4)n3n2)cc1	-7.5	31.6µM*
O=C(NCCCc1ccccc1)c1cc2n(n1)CC(c1ccc3c(c1)OCO3)OC2 (stereo not drawn)	3.0	i
CC(C)Cc1nn2c(=O)cc(COC(=O)c3ccccc3NC(=O)c3cccs3)nc2s1	2.0	i
COc1ccccc1CC(=O)N1CCc2c(nc[nH]c2=O)C1	24.3	i
COC(=O)CN1CCN(c2nc3c(c(=O)[nH]c(=O)n3C)n2Cc2cccc(Cl)c2)CC1	/	i
CCCCC(NC(=O)C(c1ccccc1)C1CCCC1)c1ccccc1 (stereo not drawn)	/	i
CCC1Oc2ccc(NS(=O)(=O)c3ccc(C)c(F)c3)cc2CN(Cc2ccc(OC)cc2)C1=O (stereo not drawn)	9.3	i
Cc1nc2cnccn2c1C(=O)NCCc1cccc(F)c1	-1.9	/
OCCc1cnc2c(-c3nc(-c4cccnn4)no3)cnn2c1	27.0	25.1µM*
COc1ccc(-c2ccc3c(c2)C(=O)N2CC[C@H](NC(=O)c4cccs4)[C@H]2C(=O)N3)c(OC)c1	0.1	28.2µM*
CN1Cc2c(cc(N3CCOCC3)nc2-c2cccc(N[S+](C)(=O)[O-])c2)C1=O	19.6	35.5µM*
COc1ccc(-c2ccc3nnc(CNC(=O)c4ccc(F)c(Cl)c4)n3n2)cc1	-1.4	28.2µM*
CCCCc1ncc(-c2c(-c3ccccc3)ncn2CCC2CCCN2C)[nH]1 (stereo not drawn)	1.5	10µM*
CC1(C(=O)NCc2ccncc2)CN(Cc2ccccc2)Cc2ccc(N3CCOCC3)nc21 (stereo not drawn)	15.7	?
Cc1nn2c(=O)cc(COC(=O)c3ccccc3NC(=O)C(C)Oc3ccccc3)nc2s1 (stereo not drawn)	-4.4	i
Brc1ccc(-c2ccnc3nc(-c4ccco4)nn23)s1	-10.8	28.2µM*
CCOc1ccc(CC(=O)N2CCC3(CC2)N=C(c2ccc(Cl)cc2)NO3)cc1	-12.7	15.8µM*
COc1ccc2c(c1)OCC(CNC(=O)c1cc(-c3ccncc3)n[nH]1)C2 (stereo not drawn)	-11.4	i
CCOCCCNc1oc(-c2ccc(S(=O)(=O)N3CCOCC3)cc2)nc1C#N	/	i
CCc1cccc(OCC(=O)NC(CC(C)C)C(=O)N(C)C)c1 (stereo not drawn)	/	i
Cc1cn2nc(C(=O)N3CCN(C(=O)c4ccco4)CC3)cc2c(N2CCCC2)n1	-1.6	31.6µM*
Cc1cnn(C(C)c2nc(-c3cccnn3)no2)c1 (stereo not drawn)	-12.2	i
SMILES	IP6K1 inhibitor	KDM5B inh
C=CCNC(=O)c1cccnc1N1CC2CC(C1)[C@H]1CCCC(=O)N1C2 (stereo partly drawn)	0.6	25.1µM*
CCc1ccc(NC(=O)CSc2nc3ccccc3o2)cc1	/	i
NC(=O)NCCC(=O)N1CCc2[nH]nc(-c3cccc4ccccc34)c2C1	-8.9	i
COCCNc1ncc(-c2cccc(O)c2)c2c1OCC2	-7.3	?
COc1ccccc1CC(=O)N1CCC(Cc2nc(-c3cnccn3)no2)CC1	-0.6	i
Cc1nn(C)c(C(=O)N[C@H]2CCOC[C@H]2C2CCOCC2)c1Cl	9.6	i
CC(C)c1ccc(CNC(=O)c2ccc3c(c2)N(C)C2CCCCN2C3=O)cc1 (stereo not drawn)	-13.8	?
C1=C(c2nc(-c3ccc(N4CCOCC4)cc3)cc3c2ccn3Cc2cccnc2)CCOC1	0.7	28.2µM*
COCCN1CC2(CCC1=O)CCN(c1nc(C(C)C)ccc1C#N)CC2	-0.7	28.2µM*
CSc1ccc(-c2nc(CN3CCN(C(C)=O)CC3)c(C)o2)cc1	43.5	20µM*
CC(OC(=O)c1cc(C2CC2)nn1-c1ccccc1)C(N)=O (stereo not drawn)	/	i
CC1(C(=O)N2CCOCC2)CN(Cc2ccccc2)Cc2ccc(Nc3ccccc3)nc21 (stereo not drawn)	-5.2	28.2µM*
CNC(=O)c1cc2cc(-c3c(C)noc3C)nc(-c3cccnc3)c2o1	89.9	?
COCCNC(=O)COC(=O)c1cc(-c2ccc(-c3ccccc3)cc2)nc2ccccc12	/	i
COC(=O)c1c(-c2cccs2)csc1NC(=O)COc1ccc(C(C)(C)C)cc1	-4.4	?
O=C(NC1CCN(Cc2ccccc2)CC1)C1(CCO)CCN(c2ncccn2)C1 (stereo not drawn)	6.7	?
CCc1nc(NC(=O)C2c3ccccc3C(=O)N(CCOC)C23CCCC3)sc1C (stereo not drawn)	13.7	i
Cc1ccccc1-c1[nH]nc2ncc(-c3ccsc3)nc12	20.8	31.6µM*
O=C(N/N=C/c1cccc(Cl)c1)c1csc2ccccc12	/	i
CCOc1ccccc1C(=O)NC1CC(c2nnc(CN(C)C)n2C)C1 (stereo not drawn)	7.2	i
c1ccc(-c2nnc(CSc3nnnn3C3CCCC3)o2)cc1	/	i
O=C(NCc1ccccc1F)c1ccc2c(c1)CN(Cc1cccnc1)CCO2	24.2	i
Cc1ccc(NC(=O)N2Cc3[nH]cnc3C[C@H]2c2nc(-c3ccc4ccccc4c3)no2)cc1	17.5	22.4µM*
CCn1ncc(C(=O)N[C@@H]2CN(c3ccncn3)C[C@H]2CN(C)C)c1C	5.5	i
CN(CC1CCOCC1)C(=O)Nc1ccccc1Cl	7.8	i
SMILES	IP6K1 inhibitor	KDM5B inh
Cc1cccc(-c2nccc3c(=O)cc(N4CCN(C)CC4)oc23)c1	-15.9	35.5µM*
CCn1nccc1C(=O)NCCn1ccn2nc(-c3ccc(C)c(C)c3)cc2c1=O	-5.7	35.5µM*
O=C(Cn1cnnn1)N1CCc2onc(-c3cccc4ccccc34)c2C1	-3.9	31.6µM*
O=C(Nc1ccc(Cl)cc1Cl)c1cnn2ncccc12	0.4	35.5µM*
Cc1cn2nc(C(=O)Nc3ccc4c(c3)OCCO4)cc2c(N(C)Cc2ccccc2)n1	12.9	28.2µM*
COc1cccc(CN2CCCOCCNC(=O)CC2)c1OC	-6.6	i
COc1ccccc1-c1nc(C(=O)N2CCC(C#N)CC2)n2ccccc12	9.4	28.2µM*
COc1cc(/C=C/C(=O)OC[C@H]2O[C@@](CO)(O[C@H]3O[C@H](CO)[C@@H](O)[C@H](O)[C@H]3O)[C@@H](OC(=O)/C=C/c3ccc(O)c(OC)c3)[C@@H]2O)ccc1O	0.9	/
Cc1ccc(-c2nc3cnccn3c2NCCC(=O)O)cc1	-0.6	28.2µM*
Cc1c(CC(=O)O)c(=O)oc2c(C)c(OC(C)C(=O)O)ccc12 (stereo not drawn)	/	i
CCc1nc2c(=O)n(CC(=O)N3CCC(Cc4ccccc4)CC3)nc(C)c2s1	5.5	i
O=C(NCc1nnc2c(-c3nc(C4CC4)no3)cccn12)c1cccc2[nH]ccc12	11.4	i
O=C(N[C@H]1CCN2C(=O)c3cc(-c4ccc(F)cc4F)ccc3NC(=O)[C@@H]2C1)c1cccs1	6.2	i
Cn1cc(C(=O)N2CC(Oc3ccc(-c4nc(-c5ccccc5)no4)cc3)C2)cn1	4.6	i
Cc1ccc(-c2cc3c(=O)n(CCNC(=O)c4ccccc4F)ccn3n2)cc1C	-15.1	20µM*
COc1ccc(Br)cc1COc1ccc(C(C)=O)cc1OC	/	i
CN(C)CCNC(=O)C1(C)CN(Cc2ccccc2)Cc2ccc(N3CCOCC3)nc21 (stereo not drawn)	-1.5	35.5µM*
